Experimental findings from PubChem BioAssay AID686978 (National Center for Advancing Translational Sciences (NCATS), 2013) are described below.

In all, about 420,000 compounds went through this assay and about 64,000 (15%) were called active. About 27% were inconclusive and are not listed. The call rests on the fitted dose curve; in most records, active means well fitted inhibition curve with a large enough effect; inconclusive means small, poorly fitted or top-dose-only effect; inactive means flat fitted curve, though single readings scatter. A selection follows. Entries that show only a call come without a potency.
Potency means the concentration at half of the fitted maximal effect.

The test in a line: qHTS for Inhibitors of human tyrosyl-DNA phosphodiesterase 1 (TDP1): qHTS in cells in absence of CPT. Further: nearly all actives have a fitted effect of over 55% in size. The following applies: DT40 Tdp1-/- hTDP1 cells, no CPT, ATP luminescence, 48 h; activity change, negative = growth inhibition: at 46.2 µM (top of the series). In a few lines:
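A cellular qHTS used chicken DT40 cells lacking endogenous Tdp1 but carrying stably transfected human TDP1. Compounds were applied without camptothecin, and cell growth kinetics were judged by ATP-dependent luminescence after ≥48 hr.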
For orientation: In qHTS, concentration-response curves come from the screen itself.
Take `CC1(C(=O)NS(=O)(=O)c2ccccc2)CCN1C(=O)Cc1ccc(-c2ccccc2)cc1` (stereo not given): the Potency result is “inactive”.

Consider `S=c1c2[nH]cnc2ncn1CCSc1ncnc2nc[nH]c12`, for which the Potency result was “inactive”.

With `CCc1cccc(NC(=O)CCNS(=O)(=O)c2cccc3nonc23)c1`, the Potency result is “inactive”.

With `CCCCCC(=O)Nc1ccc(S(=O)(=O)Nc2ccc(Cl)nn2)cc1`, the Potency entry was “inactive”.

Consider `COc1ccc(Cn2nnc3c(=O)[nH]c(C4CCN(C(=O)c5ccccc5Cl)CC4)nc32)cc1`, for which the Potency entry was “inactive”.

Regarding `CCCCCCCC(=O)OC(CN1CCCCCC1)CN1CCCC1=O` (stereo not given), the Potency entry was “inactive”.

On to `N#CC1=C(N)N(c2ccccc2)C2=C(C(=O)CCC2)C1c1ccccc1` (stereo not given), for which the Potency entry is “inactive”.

With `CCN(CC)C(=O)CSc1nc2ccccc2n1CC(=O)N1CCN(c2ccccc2OC)CC1`, the Potency result was “inactive”.

As to `COc1ccc(Cn2c(=O)[nH]c3cc(C(=O)N4CCN(C(=O)c5ccco5)CC4)ccc3c2=O)cc1`, the Potency was 11.2 µM (active).

Regarding `c1csc(-c2cn3c(n2)SCC3)c1`, the Potency result was “inactive”.

Consider `O=C(/C=C/c1ccc(Cl)cc1Cl)NCc1ccco1`, for which the Potency result was “inactive”.

As for `COc1ccccc1OCCNC(=O)c1cc([N+](=O)[O-])cc([N+](=O)[O-])c1`, the Potency result is “inactive”.

For the compound `Cc1ccc([C@H]2N[C@]3(CCCN(CC4CCCCC4)C3=O)[C@H]3C(=O)N(Cc4ccccc4)C(=O)[C@@H]23)cc1`, the Potency is 23.1 µM (active).

With `C#CCN(C[C@H]1[C@H](OC(=O)NC2CCCC2)[C@H](OC(=O)NC2CCCC2)C[C@H]2C(=O)N(c3ccccc3)C(=O)[C@@H]12)S(=O)(=O)c1ccc(C)cc1`, the Potency entry is “inactive”.

In the case of `COCn1c(C(O)c2ccccc2)cc2ccccc21` (stereo not given), the Potency entry is “inactive”.

Turning to `COc1cc(/C=C(/NC(=O)c2ccccc2)C(=O)Nc2cccc(O)c2)c([N+](=O)[O-])cc1OC`, the Potency result is “inactive”.

`CC1C(C)N(C(=O)CCl)c2ccccc2N1C(=O)CCl` (stereo not given): the Potency is 0.58 µM (active).

As for `Cc1ccc(C(CC(=O)O)Nc2nc(N3CCCCC3)nc(N3CCCCC3)n2)cc1` (stereo not given), the Potency entry is “inactive”.

As to `FC(F)(F)c1nnc2c3ccccc3c(Cl)nn12`, the Potency was 6.51 µM (active).

For `O=C(Cn1c(=S)nc2ccccn21)N1CCc2ccccc2C1`, the Potency entry was “inactive”.

Take `O=C(O)c1ccccc1NC(=S)NC(NC(=O)c1ccccc1[N+](=O)[O-])C(Cl)(Cl)Cl` (stereo not given): the Potency entry was “inactive”.

With `Nc1ncc(-c2cc3ccccc3oc2=O)s1`, the Potency result is “inactive”.

In the case of `COC(=O)Cn1c(=NC(=O)c2cc(OC)c(OC)c(OC)c2)sc2cc(OC)ccc21`, the Potency entry was “inactive”.

Regarding `CC(CNS(=O)(=O)c1ccc(Br)cc1)CN(C)C` (stereo not given), the Potency result was “inactive”.

For `Cc1ccc(NC(=O)N2CCC(O)(c3cccnc3)CC2)cc1`, the Potency result is “inactive”.

In the case of `CCCCCCCCCCCCN1C(=O)CSC1c1cccnc1` (stereo not given), the Potency is 16.4 µM (active).

On to `Cc1cc(=O)oc(C)c1C(=O)NCCN(C)Cc1ccccc1`, for which the Potency entry is “inactive”.

Take `CCCCn1c(N)c(N(CC(C)C)C(=O)CN(C)S(=O)(=O)c2ccc(F)cc2)c(=O)[nH]c1=O`: the Potency result was “inactive”.

For the compound `O=C(c1cc(-c2ccc(O)cc2)on1)N1CCCc2ccccc21`, the Potency result is “inactive”.

In the case of `CC1(C(=O)Nc2cccc3c2CCCC3)CCN1C(=O)CCc1ccc(Cl)cc1Cl` (stereo not given), the Potency was 23.1 µM (active).

On to `CCCn1nc(NS(=O)(=O)c2ccccc2)c2cc3cc(C)ccc3nc21`, for which the Potency result is “inactive”.

For the compound `CC(C)N1CCc2c(sc(NC(=O)Cc3ccccc3)c2C#N)C1`, the Potency entry was “inactive”.

On to `CCn1c(SCC(=O)NC2CC2)nnc1-c1ccncc1`, for which the Potency entry is “inactive”.

As to `O=C(Nn1cnc2ccccc2c1=O)c1ccc(F)cc1Cl`, the Potency entry was “inactive”.

Take `CC(C)(C)OC(=O)N1CCN(C(=O)c2[nH]c(C(F)(F)F)nc2-c2ccccc2)CC1`: the Potency result is “inactive”.

In the case of `CCCC(=O)Nc1ncnc2c1ncn2[C@@H]1O[C@@H]2OP(=O)(O)OC[C@H]2[C@H]1OC(=O)CCC`, the Potency result was “inactive”.

As to `Cc1ccc(NC(=O)CN(C)C(=O)Cn2nnc(-c3ccccc3)n2)cc1`, the Potency entry was “inactive”.

As for `C/C(=N\NS(=O)(=O)c1ccc(Br)cc1)c1cccs1`, the Potency entry is “inactive”.

On to `O=C(O)CCC(=O)Nc1ccc(OCC2CCCO2)cc1` (stereo not given), for which the Potency result is “inactive”.

Consider `CC(C)CC(=O)N1CCN(Cc2cccc(Cl)c2)CC1`, for which the Potency result was “inactive”.

`O=c1c2[nH]c3ccc(Cl)cc3c2ncn1Cc1ccccn1`: the Potency result was “inactive”.

Take `CC(=O)Nc1ccc(S(=O)(=O)NC(C)C(=O)OCCOc2ccc(F)cc2)cc1` (stereo not given): the Potency entry was “inactive”.

Regarding `CCc1ccc(-c2nnn(Cc3nc4ccccc4s3)n2)cc1`, the Potency entry was “inactive”.

Take `CC(C)c1nnc(NC(=O)CCC(=O)N2CCN(c3cccc(Cl)c3)CC2)s1`: the Potency result is “inactive”.

Turning to `Cc1ccc(S(=O)(=O)NCCC(=O)Nc2ccc(C)c(Cl)c2)cc1C`, the Potency entry was “inactive”.

In the case of `OCC[C@H]1C[C@@H](O)[C@H](O)[C@]2(OCCCc3ccccc32)O1`, the Potency entry is “inactive”.

For the compound `CC(C)[C@H](NC(=O)N1CC(=O)Nc2ccccc21)C(=O)N[C@@H](Cc1c[nH]c2ccccc12)C(=O)O`, the Potency entry is “inactive”.

With `C[C@H]1Cn2cnc(C(=O)N[C@H](C)c3ccccc3)c2C(=O)N1`, the Potency result was “inactive”.

Regarding `O=C(O)c1ccc(-n2nc(-c3ccccc3)c3ccccc3c2=O)cc1`, the Potency entry was “inactive”.

As to `Cc1cccc(CSc2nc3ccncc3n2Cc2ccc(C(=O)O)cc2)c1`, the Potency result was “inactive”.

For the compound `CC(=O)CCS(=O)(=O)c1ccc(C)c(C)c1`, the Potency was 29.1 µM (active).

As to `COc1ccc(S(=O)(=O)NC(=O)C2(C)CCN2C(=O)c2ccccc2CCc2ccccc2)cc1` (stereo not given), the Potency entry is “inactive”.

In the case of `CS(=O)(=O)Nc1cccc(-c2cn3ccccc3n2)c1`, the Potency entry was “inactive”.

As to `O=C(NNC(=O)c1cc(S(=O)(=O)N2CCCCC2)ccc1Cl)c1ccccc1O`, the Potency was 20.6 µM (active).

With `O=C(c1c(F)cccc1F)N1CCN(c2ncc(Br)cn2)CC1`, the Potency entry is “inactive”.

Consider `Nc1nnc(C2CCCC2)s1`, for which the Potency entry is “inactive”.

Consider `O=C(OCc1cc(Cl)ccc1OC(F)F)c1cccnc1`, for which the Potency result was “inactive”.

On to `COC(=O)/C(C#N)=C/c1occc1C`, for which the Potency result was “inactive”.

As for `Cc1ccsc1C1C(C#N)=C(N)OC2=C1C(=O)CC(C)(C)C2` (stereo not given), the Potency entry is “inactive”.

`COc1ccc(-c2ccc(CCC(=O)O)n2-c2ccc(O)cc2)cc1`: the Potency result was “inactive”.

Turning to `Cc1ccc(OCC(=O)Nc2ccc(-c3nnc(-c4ccco4)o3)cc2)cc1`, the Potency result is “inactive”.

`COc1ccc(CSc2nnnn2-c2ccc(C(=O)O)cc2)cc1`: the Potency result is “inactive”.

For `COc1cc(OC)c(N2CC(C(=O)Nc3cc(Cl)ccc3N3CCOCC3)CC2=O)cc1Cl` (stereo not given), the Potency was 3.66 µM (active).

Take `Cc1onc(C(=O)NN)c1-c1csc(COc2ccccc2)n1`: the Potency entry was “inactive”.

Consider `CCN(CC(=O)NCc1ccc(Cl)cc1)C(=O)CSc1ccccc1`, for which the Potency entry was “inactive”.

Consider `CN(C)S(=O)(=O)c1ccc(C(=O)NCCN=C2NS(=O)(=O)c3ccccc32)cc1`, for which the Potency entry was “inactive”.

On to `CCc1noc(C)c1C(=O)NNC(=O)c1ccc(F)cc1`, for which the Potency result was “inactive”.

As to `Cc1nc(COc2cccc(Cl)c2)sc1C(=O)/C=C/N(C)C`, the Potency result is “inactive”.

In the case of `CCCC(C(=O)N1CCOCC1)N1C(=O)C2C3C=CC(C3)C2C1=O` (stereo not given), the Potency result is “inactive”.

On to `O=S1(=O)CCOC[C@H](Cc2ccccc2)N1Cc1ccccc1Br`, for which the Potency result was “inactive”.

As to `CCOC(=O)c1cc2cc(-c3c(C(=O)OCC)oc4cc(O)cc(O)c4c3=O)ccc2o1`, the Potency was 23.1 µM (active).

As to `Cc1nc2ccccc2c(=O)n1CCCn1ccnc1`, the Potency entry is “inactive”.

Turning to `CCOC(=O)CC1C(=O)NCCN1c1nc2c(C)cccn2c(=O)c1/C=C1\SC(=S)N(C(C)CC)C1=O` (stereo not given), the Potency was 18.4 µM (active).

For the compound `Cc1ccc(C2(C)NC(=O)N(CC(=O)Nc3ccccc3C(=O)N3CCCCC3)C2=O)cc1` (stereo not given), the Potency result was “inactive”.

Regarding `O=C(Oc1cccc(N2C(=O)C3C4c5ccccc5C(c5ccccc54)C3C2=O)c1)c1ccco1` (stereo not given), the Potency was 29.1 µM (active).

Take `COC(=O)C1=CN(c2c(C)cc(C)cc2C)C(N)=C(C#N)C1c1cccc(F)c1` (stereo not given): the Potency is 14.6 µM (active).

Consider `COc1ccccc1CNc1ncnc2ccc(-c3c(C)noc3C)cc12`, for which the Potency was 11.6 µM (active).

Turning to `C=CCn1c(COc2ccccc2F)nnc1SCC(=O)N1CC(=O)Nc2ccccc21`, the Potency result was “inactive”.

As for `Cc1cc([N+](=O)[O-])c(N2CCC[C@@H]2C(=O)O)c([N+](=O)[O-])c1`, the Potency result is “inactive”.

With `COC(=O)[C@H](Cc1ccccc1)NC(=O)Nc1ccc(S(N)(=O)=O)cc1`, the Potency entry is “inactive”.

On to `COc1ccccc1C(=O)Nc1ccc(Nc2ccccc2)cc1`, for which the Potency entry was “inactive”.

Take `COC(=O)C(C)N=Cc1ccccc1` (stereo not given): the Potency result is “inactive”.

For `CN(Cc1ccccc1)C(=O)c1cn(C)c2ccc(S(=O)(=O)N(C)C3CCCCC3)cc2c1=O`, the Potency entry was “inactive”.

For `NS(=O)(=O)c1cc(C(=O)OCC(=O)NNC(=O)c2ccccc2)ccc1Cl`, the Potency result was “inactive”.

On to `COc1ccccc1CNS(=O)(=O)c1ccc2c(c1)NC(=O)CS2`, for which the Potency result is “inactive”.

Take `Cc1ccc(S(=O)(=O)N2CCN(c3ccccc3)CC2)cc1C`: the Potency entry is “inactive”.

For the compound `CC1(C)CC(N(Cc2ccccc2)C(=O)Cc2ccccc2)CCO1` (stereo not given), the Potency result is “inactive”.

Take `COC(=O)c1cc(C(=O)OCC(=O)Nc2cc(C)on2)cc([N+](=O)[O-])c1`: the Potency result is “inactive”.

Turning to `COc1ccc(CC(=O)NCc2nnc(SCC(=O)Nc3ncc(C)s3)n2C)cc1`, the Potency was 16.4 µM (active).

`CC(=O)NCC(=O)N(C)C(C(=O)Nc1ccc2c(c1)OCCO2)c1ccccc1` (stereo not given): the Potency result is “inactive”.

`Cc1ccc(-c2csc(NC(=O)Cn3[nH]c(=O)c4ccccc4c3=O)n2)cc1`: the Potency was 16.4 µM (active).

As for `CCn1c(/C=C/Nc2ccccc2)[n+](CC)c2ccc(C(=O)OCC(F)(F)F)cc21`, the Potency is 14.6 µM (active).

As for `CCN(CC)S(=O)(=O)c1ccc2[nH]c(=O)cc(C(=O)N(C)C3CCS(=O)(=O)C3)c2c1` (stereo not given), the Potency result was “inactive”.

Regarding `Cc1csc(=O)n1CCC(=O)OCC(=O)Nc1ccc(N2CCOCC2)cc1`, the Potency result was “inactive”.

As to `Cc1ccc(NC(=O)CSc2nnc3[nH]c(=O)cc(C)n23)cc1Cl`, the Potency result is “inactive”.

On to `O=C(COC(=O)c1cccs1)Nc1ccccc1Cl`, for which the Potency entry is “inactive”.

Regarding `COc1ccc(/C=C/C(=O)Nc2ccc(C34CC5CC(CC(O)(C5)C3)C4)cc2)cc1OC`, the Potency is 1.3 µM (active).

For the compound `CC(NC(=S)Nc1ccc(OC(F)F)cc1)c1ccc(F)cc1` (stereo not given), the Potency was 16.4 µM (active).

For the compound `CCCC[C@@H]1CN=C(N)N1CCCC`, the Potency was 7.31 µM (active).

As to `CC(=O)N1CCc2c(sc(NC(=O)CCS(=O)(=O)c3ccc(C)cc3)c2C(N)=O)C1`, the Potency result was “inactive”.

On to `CC(=O)N1CCN(c2cccc(C)c2C)CC1`, for which the Potency entry was “inactive”.

Regarding `COc1cccc(CNS(=O)(=O)c2csc(C(N)=O)c2)c1`, the Potency result was “inactive”.

With `Cn1c(=NC(=O)c2ccc3c(c2)OCCO3)sc2cc(S(C)(=O)=O)ccc21`, the Potency entry was “inactive”.

Turning to `O=C(NCc1ccccc1)C1CCN(C(=O)Cc2ccccc2)CC1`, the Potency entry was “inactive”.

Regarding `CC(=O)Nc1cccc(-c2cc(NC=O)c3ncc(-c4ccc(F)c(Cl)c4)n3c2)c1`, the Potency was 16.4 µM (active).
